Results reported in the supplement of paper PMC9135407.
Where “and” joins values, the source holds several entries; their conditions need not be identical. Identical values can stand only once. Counter-ions that a name gives are not always drawn. Hit rate of the full screen: of about 5,800 compounds, about 620 (11%) showed activity. Many of the other results were omitted from the sample, so actives are more common in it than they were. A number with no mark means an inactive call.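 Rule for the calls: active = score above a cut-off or among the top three wells of a plate; in these data no inactive exceeds 0.85.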

Tested on: primary human hepatic stellate cells (donor 1)
Assay: scaled lipid accumulation score (0 = DMSO-like, 1 = nortriptyline-like); higher = stronger HSC inactivation (lipid re-accumulation), active = hit call of the paper
Conditions: 48 h
[1] = library stock concentration: 3.33 mM
[2] = library stock concentration: 10 mM
[3] = library stock concentration: 1 mM
[4] = library stock concentration: 80 uM
[5] = library stock concentration: 400 uM
[6] = library stock concentration: 2 mM

Structure (SMILES): Cn1nc2c3c(cccc31)C(=O)c1ccccc1-2 [JNK Inhibitor, Negative Control]
- scaled lipid accumulation score [1]: ≤ 0

Structure (SMILES): Cc1ccc2nc(NC(=O)CSc3nc4c(c(=O)n3-c3ccccc3)SCC4)sc2c1
- scaled lipid accumulation score [1]: ≤ 0
- scaled lipid accumulation score [2]: 0.76

Structure (SMILES): COc1ccc(CNc2nc(N(CCO)CCO)nc3c2ncn3C(C)C)cc1 [Cdk2 Inhibitor III]
- scaled lipid accumulation score [1]: 0.067

Structure (SMILES): CCCCCCCC/C=C\CCCCCCCCCCCCCC(=O)NCCS(=O)(=O)O [N-Nervonoyl Taurine]
- scaled lipid accumulation score [3]: 0.028

Structure (SMILES): CCCCC[C@H](O)/C=C/[C@H]1CC[C@@H](O)[C@@H]1CCCCCCC(=O)O [11-deoxy Prostaglandin F1.beta.]
- scaled lipid accumulation score [3]: ≤ 0

Structure (SMILES): CCCCCCCCCC(=O)CC(=O)N[C@H]1CCOC1=O [N-3-oxo-dodecanoyl-L-Homoserine lactone]
- scaled lipid accumulation score [3]: 0.017

Structure (SMILES): COc1cc2ncc(-c3ccccc3)nc2cc1OC [Tyrphostin AG 1296]
- scaled lipid accumulation score [1]: ≤ -0.009
- scaled lipid accumulation score [2]: ≤ 0

Structure (SMILES): COc1cc2ncc(-c3ccccc3)nc2cc1OC
- scaled lipid accumulation score [1]: ≤ 0
- scaled lipid accumulation score (library stock concentration: 18.8 mM): 0.096

Structure (SMILES): COc1cc2c(cc1OC)-c1cc3nc4ccccc4nc3n1C(C)(C)C2
- scaled lipid accumulation score [2]: 0.923 (active)

Structure (SMILES): CN(CCO)CC(O)Cn1cnc2c1c(=O)n(C)c(=O)n2C (stereo not drawn)
- scaled lipid accumulation score [2]: ≤ 0

Structure (SMILES): c1([C@]2(C(=O)OC)c3c(c4c(cccc4)[nH]3)CN(CC5C2)CC(CC)=C5)cc6c(N(C)[C@]7([H])[C@]6(CC8)[C@]([H])(N89)[C@@](CC)(C=CC9)[C@@H](OC(=O)C)[C@]7(O)C(=O)OC)cc1OC.C(=O)(O)[C@H](O)[C@@H](O)C(=O)O.C(=O)(O)[C@H](O) (stereo partly drawn) [Vinorelbine Tartrate]
- scaled lipid accumulation score [1]: 1.26 (active)
- scaled lipid accumulation score [2]: 0.863 (active)

Structure (SMILES): CCC1=C[C@@H]2CN(C1)Cc1c([nH]c3ccccc13)[C@@](C(=O)OC)(c1cc3c(cc1OC)N(C)[C@H]1[C@@](O)(C(=O)OC)[C@H](OC(C)=O)[C@]4(CC)C=CCN5CC[C@]31[C@@H]54)C2 [Vinorelbine]
- scaled lipid accumulation score (library stock concentration: 2.6 mM): 0.75

Structure (SMILES): CCC1=C[C@H]2CN(C1)Cc1c([nH]c3ccccc13)[C@@](C(=O)OC)(c1cc3c(cc1OC)N(C)[C@H]1[C@@](O)(C(=O)OC)[C@H](OC(C)=O)[C@]4(CC)C=CCN5CC[C@]31[C@@H]54)C2.O=C(O)C(O)C(O)C(=O)O
- scaled lipid accumulation score [2]: 1.52 (active)

Structure (SMILES): COc1ccc2c(c1)c(CC(=O)O)c(C)n2Cc1ccc(Cl)cc1 [1-(4-Chlorobenzyl)-5-methoxy-2-methylindole-3-acetic acid]
- scaled lipid accumulation score [2]: 0.078

Structure (SMILES): Cc1cccc(C#Cc2ccccc2)n1
- scaled lipid accumulation score [1]: ≤ 0
- scaled lipid accumulation score [2]: 0.052

Structure (SMILES): Nc1ccccc1S(N)(=O)=O [2-Aminobenzenesulfonamide]
- scaled lipid accumulation score: ≤ 0

Structure (SMILES): Cc1cccc(C#Cc2ccccc2)n1 [6-Methyl-2-(phenylethynyl)pyridine hydrochloride]
- scaled lipid accumulation score [2]: ≤ -0.034

Structure (SMILES): NS(=O)(=O)C#Cc1ccccc1 [Pifithrin-mu]
- scaled lipid accumulation score [2]: 1.02 (active)

Structure (SMILES): Cc1cccc(C#Cc2ccccc2)n1 [MPEP hydrochloride]
- scaled lipid accumulation score [2]: 0.053

Structure (SMILES): NS(=O)(=O)C#Cc1ccccc1 [Pifithrin->m]
- scaled lipid accumulation score [2]: 1.46 (active)

Structure (SMILES): FC(F)(F)c1ccc(/C=C\c2cc(Cl)cc(Cl)c2)cc1
- scaled lipid accumulation score [3]: ≤ 0

Structure (SMILES): CCCCC/C=C\C/C=C\C/C=C\C/C=C\CCCC(=O)C(F)(F)F [Arachidonyl Trifluoromethyl Ketone]
- scaled lipid accumulation score [3]: ≤ 0

Structure (SMILES): CCCCCCCCCCCC#CC#CC#CC#CC(=O)O [Eicosatetraynoic Acid]
- scaled lipid accumulation score [3]: ≤ 0

Structure (SMILES): COc1cc(OC)c(/C=C/S(=O)(=O)Cc2ccc(OC)c(NCC(=O)O)c2)c(OC)c1
- scaled lipid accumulation score [4]: ≤ -0.016
- scaled lipid accumulation score [5]: ≤ -0.016
- scaled lipid accumulation score [6]: 0.096
- scaled lipid accumulation score [1]: 0.068
- scaled lipid accumulation score [2]: 0.138 and 0.063

Structure (SMILES): CC(C)NCC(O)COc1ccc(CC(N)=O)cc1 (racemic) [(RS)-Atenolol]
- scaled lipid accumulation score [2]: 0.043

Structure (SMILES): CN1CCC(NC(=O)C2=CC(=C3C(O)=CC(=O)C=C3Oc3ccc([N+](=O)[O-])cc3)ON2)CC1
- scaled lipid accumulation score [2]: 0.976 (active)

Structure (SMILES): CN1CCC(NC(=O)c2cc(-c3c(O)cc(O)cc3Oc3ccc([N+](=O)[O-])cc3)on2)CC1
- scaled lipid accumulation score [1]: 0.756

Structure (SMILES): COc1ccc2c(c1)C(=O)N(CCc1ccc(S(=O)(=O)NC(=O)NC3CCCCC3)cc1)C(=O)C2(C)C [Gliquidone]
- scaled lipid accumulation score: ≤ 0

Structure (SMILES): CCCCCC=CCC=CCC=CCC=CCCCC(=O)OCC(O)CO (stereo not drawn) [1-Arachidonoyl Glycerol]
- scaled lipid accumulation score [3]: 0.012

Structure (SMILES): CCCCC/C=C\C[C@H](O)/C=C/C=C\C/C=C\CCCC(=O)O
- scaled lipid accumulation score (library stock concentration: 100 uM): ≤ -0.021

Structure (SMILES): Cc1cc2c(OCC(CNC(C)(C)C)OC(=O)c3ccccc3)cccc2[nH]1 (stereo not drawn) [Bopindolol malonate]
- scaled lipid accumulation score (library stock concentration: 5.3 mM): ≤ -0.006

Structure (SMILES): COc1cc(/C=C/C(=O)O)ccc1O [Ferulic acid]
- scaled lipid accumulation score [2]: ≤ 0

Structure (SMILES): COc1cc(/C=C/C(N)=O)cc(OC)c1OC
- scaled lipid accumulation score [2]: 0.006

Structure (SMILES): COc1cc(/C=C/C(=O)O)ccc1O [Ferulic Acid]
- scaled lipid accumulation score [1]: ≤ 0
- scaled lipid accumulation score [2]: ≤ 0

Structure (SMILES): COc1ccc(/C=C\c2cc(OC)c(OC)c(OC)c2)cc1O [Combrestatin A4]
- scaled lipid accumulation score [3]: 0.237 (active)

Structure (SMILES): Nc1[nH]nc2nc3ccccc3nc12
- scaled lipid accumulation score [2]: ≤ -0.006

Structure (SMILES): CC(C)[C@H](N)C(=O)OCC(CO)OCn1cnc2c(=O)[nH]c(N)nc21 (stereo partly drawn) [Valganciclovir HCl]
- scaled lipid accumulation score [1]: ≤ 0
- scaled lipid accumulation score [2]: 0.028

Structure (SMILES): COC(=O)C(Cc1ccc(OCCn2c(=O)sc3cc(C(=O)c4ccccc4)ccc32)cc1)C(=O)OC
- scaled lipid accumulation score [2]: ≤ 0

Structure (SMILES): CCCCN(CC)c1nc(C)nc2c1c(C)cn2-c1c(C)cc(C)cc1C
- scaled lipid accumulation score [2]: 0.047

Structure (SMILES): Cc1ccc(NC(=O)c2ccc(CN3CCN(C)CC3)cc2)cc1Nc1nc(-c2cccnc2)cs1 [Masitinib (AB1010, Masivet) (0.4 mM)]
- scaled lipid accumulation score [5]: 0.487

Structure (SMILES): Cc1ccc(NC(=O)c2ccc(CN3CCN(C)CC3)cc2)cc1Nc1nc(-c2cccnc2)cs1 [Masitinib (AB1010)]
- scaled lipid accumulation score [1]: 1.13 (active)
- scaled lipid accumulation score [2]: 0.856 (active)

Structure (SMILES): Cc1ccc(-c2csc(NC(=O)c3ccccc3)n2)c(C)c1
- scaled lipid accumulation score [1]: ≤ -0.009
- scaled lipid accumulation score [2]: ≤ 0

Structure (SMILES): Cc1cc(C)c(-c2csc(NC(=O)c3ccccc3)n2)c(C)c1
- scaled lipid accumulation score [1]: ≤ -0.009
- scaled lipid accumulation score [2]: 0.033

Structure (SMILES): Cc1ccc(NC(=O)c2ccc(CN3CCN(C)CC3)cc2)cc1Nc1nc(-c2cccnc2)cs1 [Masitinib] [listing 1 of 2 here]
- scaled lipid accumulation score [2]: 1.07 (active)

Structure (SMILES): Cc1ccc(NC(=O)c2ccc(CN3CCN(C)CC3)cc2)cc1Nc1nc(-c2cccnc2)cs1 [Masitinib (AB1010, Masivet) (10 mM)]
- scaled lipid accumulation score [2]: 0.755

Structure (SMILES): Cc1ccc(NC(=O)c2ccc(CN3CCN(C)CC3)cc2)cc1Nc1nc(-c2cccnc2)cs1 [Masitinib] [listing 2 of 2 here]
- scaled lipid accumulation score [4]: ≤ -0.009
- scaled lipid accumulation score [5]: 0.153
- scaled lipid accumulation score [6]: 0.121

Structure (SMILES): Cc1ccc(NC(=O)c2ccc(CN3CCN(C)CC3)cc2)cc1Nc1nc(-c2cccnc2)cs1 [Masitinib (AB1010, Masivet) (2 mM)]
- scaled lipid accumulation score [6]: 1.37 (active)
